“And” between values parts separate entries of the source, which are not always exact repeats. Equal entries are not always repeated. Results filed as inconclusive are left out. Unmarked numbers belong to inactive results. The source made the active and inactive calls. Calls follow the shape of the dose curve; as a rule, active = well fitted curve in the direction sought with a large enough effect; inconclusive = small, poorly fitted or top-dose-only effect, or another doubt; inactive = no such curve, though single readings can be large; an effect the other way counts as inactive or inconclusive.
Key:
[1] = target: Calcium and integrin-binding protein 1 (Homo sapiens) (UniProt Q99828); assay: Primary qHTS for Identification of Calcium Integrin Binding Protein 1 (CIB1) Competitor (AID 1508620); conditions: CIB1-GST / FITC-alphaIIb peptide fluorescence polarization; series mostly up to 114 µM;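 also: GST tagged CIB1 binding a fluorescein labelled alphaIIb integrin peptide tracer; top concentration of the series differs between compounds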
Chain of Calcium and integrin-binding protein 1 (Homo sapiens) (Q99828 whole entry, looked up): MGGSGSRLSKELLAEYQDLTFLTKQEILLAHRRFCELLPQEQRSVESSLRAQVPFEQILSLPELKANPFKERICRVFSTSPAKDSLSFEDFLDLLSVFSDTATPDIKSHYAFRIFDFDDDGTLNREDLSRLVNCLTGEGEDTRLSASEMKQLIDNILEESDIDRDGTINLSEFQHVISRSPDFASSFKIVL
Method in brief: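 CIB1-GST (1 uM final) and compound incubated 15 min at room temperature before adding FITC-alphaIIb peptide tracer (100 nM final). Competition for binding read by fluorescence polarization (ex 480, em 540) after another 15 min at room temperature.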

[2] = Primary qHTS for inhibitors of nuclear receptor binding SET domain protein 2 (NSD2) in an isogenic RCH-ACV NSD2 p.E1099K mutant (9B) (AID 1645876); conditions: RCH-ACV NSD2 E1099K (9B) viability, CellTiter-Glo, 72 h; series mostly up to 44.9 µM; also: nearly all actives have a fitted effect of over 70% in size; also: potency is read from the fitted curve at half-maximal effect
[3] = Primary qHTS for inhibitors of nuclear receptor binding SET domain protein 2 (NSD2) in an RCH-ACV wild type WT cells (2C) (AID 1645877); conditions: RCH-ACV (leukaemia line) NSD2 WT (2C) viability, CellTiter-Glo, 72 h; series mostly up to 44.9 µM; also: nearly all actives have a fitted effect of over 70% in size; also: potency is read from the fitted curve at half-maximal effect
% is scaled to controls: 0 for no effect and ±100 for the full control effect.

SMILES | Potency [1] | Potency [2] | Potency [3] | activity change, negative = inhibition [1]
CC(=O)OC1C(O)CC2(C)C(CCC3(C)C2CC=C2C4C5(CCC(CO[C@@H]6O[C@H](CO)[C@@H](O)[C@H](O)[C@H]6O)(OC5=O)C4(C)O)C(O)CC23C)C1(C)C (some centres undefined) | inactive | inactive | inactive | 
Nc1nc(Cl)nc2c1ncn2C1OC(CO)C(O)C1F (centres undefined) | inactive | 0.0092 µM (active) | 0.0082 µM (active) | 
C=C1CCC2C(C)(C(=O)O)CCCC2(C)C1CCC1=CCOC1=O (centres undefined) | inactive | inactive | inactive | 
CC(C)CC(=O)c1c(O)cc2c(c1O)C(CC(C)C)C1=C(O2)C(C)(C)C(=O)C(C)(C)C1=O (centres undefined) | inactive | 10 µM (active) | 7.96 µM (active) | 
Cn1cc(-c2cnn3c(N)c(Br)c(C4CCCNC4)nc23)cn1 (centres undefined) | inactive | 1.18 µM (active) | 1.05 µM (active) | 
CC(C)(F)CC(NC(c1ccc(-c2ccc(S(C)(=O)=O)cc2)cc1)C(F)(F)F)C(=O)NC1(C#N)CC1 (centres undefined) | inactive | inactive | inactive | 
C=C(C=O)[C@]1(O)C[C@@]2(C)C(=CC1=O)C=C[C@H](OC(=O)/C=C/C=C/[C@H](C)CC)[C@@H]2C | inactive | 3.17 µM (active) | 1.59 µM (active) | 
C[C@]12CC[C@@H]3c4ccc(O)c(O)c4CC[C@H]3[C@@H]1CCC2=O | inactive | 18.3 µM (active) | 11.5 µM (active) | 
CC1(C)CC[C@]23CO[C@@]4(CCC5[C@@]6(C)CC[C@H](O[C@@H]7OC[C@H](O[C@@H]8O[C@H](CO)[C@@H](O)[C@H](O)[C@H]8O[C@@H]8OC[C@@H](O)[C@H](O)[C@H]8O)[C@H](O)[C@H]7O[C@@H]7O[C@H](CO)[C@@H](O)[C@H](O)[C@H]7O)[C@@](C)(CO)C6CC[C@@]5(C)[C@]4(C)C[C@H]2O)[C@@H]3C1 (some centres undefined) | inactive | 1.54 µM (active) | 2.75 µM (active) | 
C=C1CC[C@@H]2[C@](C)(CO)[C@H](O)CC[C@@]2(C)[C@@H]1C/C=C1/C(=O)OCC1O (some centres undefined) | inactive | 14.5 µM (active) | 7.28 µM (active) | 
O=C(Nc1ccnc(NC(=O)C2CC2)c1)c1c(Cl)cccc1Cl | inactive | 2.95 µM (active) | 2.95 µM (active) | 
C/C=C(\C)[C@@H]1C(C)=C[C@@H]2[C@H]([C@@H]1/C=C/C=C/C(=O)O)[C@@H](C)CC[C@@H]2O | inactive | 5.05 µM (active) | 4.01 µM (active) | 
NC(=O)c1ccccc1Nc1ccnc(Nc2cccc(O)c2)n1 | inactive | 0.742 µM (active) | 0.833 µM (active) | 
COC1CC(O[C@H]2CC[C@]3(C)C4CC[C@]5(C)C(C6=CC(=O)OC6)=CCC56OC46CC[C@@H]3C2)OC(C)C1O[C@@H]1O[C@H](CO[C@@H]2O[C@H](CO)[C@@H](O)[C@H](O)[C@H]2O)[C@@H](O)[C@H](O)[C@H]1O (some centres undefined) | inactive | 1.54 µM (active) | 2.75 µM (active) | 
CC(O)(C(=O)O)C1CCC2(C)C1CCC1(C)C2CCC2C3(C)CCC(O)C(C)(COC4OC(CO)C(O)C(O)C4O)C3CCC21C (centres undefined) | inactive | inactive | inactive | 
C=C1C(=O)OC2/C=C(\C)CC3C=C(CC/C=C(\C)CCC12)C(=O)O3 (centres undefined) | inactive | 12.7 µM (active) | 4.5 µM (active) | 
Cc1ccc(NC(=O)c2ccc(CN3CCNCC3)cc2)cc1Nc1nccc(-c2cccnc2)n1 | inactive | 16.3 µM (active) and 14.8 µM (active) | 18.3 µM (active) and 14.8 µM (active) | 
CC(=O)O[C@H]1CC(C)(C)CC2[C@]13CO[C@@]21CCC2[C@@]4(C)CC[C@H](O[C@@H]5OC[C@H](O[C@@H]6O[C@H](CO)[C@@H](O)[C@H](O)[C@H]6O[C@@H]6OC[C@@H](O[C@@H]7O[C@H](CO)[C@@H](O)[C@H](O)[C@H]7O)[C@H](O)[C@H]6O)[C@H](O)[C@H]5O[C@@H]5O[C@H](CO)[C@@H](O)[C@H](O)[C@H]5O)[C@@](C)(CO)C4CC[C@@]2(C)[C@]1(C)C[C@H]3O (some centres undefined) |  | 1.09 µM (active) | 2.18 µM (active) | 3.35% [at 12.4 µM]
COc1cc(O)cc(OC2OC(CO)C(O)C(O)C2O)c1 (centres undefined) | inactive | inactive | inactive | 
Cc1sc2c(c1C)C(c1ccc(Cl)cc1)=N[C@H](CC(=O)NCCCCNC(=O)COc1cccc3c1C(=O)N([C@H]1CCC(=O)NC1=O)C3=O)c1nnc(C)n1-2 | inactive | 0.23 µM (active) | 0.129 µM (active) | 
CCOc1cc(C(C)(C)C)ccc1C1=NC(C)(c2ccc(Cl)cc2)C(C)(c2ccc(Cl)cc2)N1C(=O)N1CCN(CCCS(C)(=O)=O)CC1 (centres undefined) | inactive | 0.817 µM (active) | 0.258 µM (active) | 
C/C=C(\C)C(=O)OC1C[C@@]2(COC(C)=O)O[C@H]2/C=C\[C@@]2(C)O[C@@H]2[C@H]2OC(=O)C(COC(C)=O)=C12 (some centres undefined) | inactive | 8.93 µM (active) | 5.63 µM (active) | 
COc1ccc(-n2c(SCCCN3C(=O)c4cccc5cccc(c45)C3=O)nnc2-c2ccncc2)cc1 | inactive | inactive | inactive | 

— PubChem BioAssay (NCATS)
